DT40 TDP1 no CPT: qHTS for Inhibitors of human tyrosyl-DNA phosphodiesterase 1 (TDP1): qHTS in cells in absence of CPT | 420,000 compounds, 15% hits | DT40 Tdp1-/- hTDP1 cells, no CPT, ATP luminescence, 48 h | Potency, µM (series often up to 46.2 µM), for the others: at the highest dose activity change, negative = growth inhibition, actives largely listed as inhibitors; note: % is set by controls: 0 for no effect and ±100 for the full control effect; nearly all actives have a fitted effect of over 55% in size
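Chicken DT40 Tdp1-/- cells stably complemented with human TDP1 were seeded at 400 cells/well with DMSO in place of 20 nM camptothecin. After compound pinning, cells grew at least 48 hr at 37 °C; viability read by CellTiter-Glo luminescence.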
TGFb SMAD3 inh: inhibitors of TGF-b signaling. HepG2 CAGA-GFP TGF-b/SMAD3 reporter, GFP fluorescence, 18 h; TGF-beta stimulated, 500 pg/mL final. Potency, µM (highest dose often 46.1 µM), for inactives: at the top dose activity, negative = inhibition, usual class: inhibitors. 410,000 compounds, 1.2% hits. AID 588855; note: % is set by controls: 0 for no effect and ±100 for the full control effect; nearly all actives have a fitted effect of over 65% in size
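Per well, imaged GFP fluorescence of HEPG2 CAGA-GFP cells gives the signal; cells get compound, then TGF-beta (500 pg/mL final), 18 h at 37 degrees C; %Activity versus -TGF-beta and +DMSO controls.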
HepG2 tox: HepG2 cytotoxicity, counter-screen for TGF-b inhibitors | HepG2 CAGA-GFP viability, ATP luminescence, 18 h | Potency, µM (doses to about 46.1 µM), for inactives: at the top dose activity change, negative = cytotoxicity, hits mostly cytotoxic | 410,000 compounds, 0.76% hits
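CellTiter-Glo luminescence gave cytotoxicity after 18 hours at 37 degrees C. The cells were HepG2 CAGA-GFP in 1% FBS DMEM, stimulated with 500 pg/mL TGF-beta after compound addition. %Activity was normalised to no-cell wells (complete cell-killing) and DMSO (no toxicity), and curves were fitted and classified.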
DT40 TDP1 CPT: DT40-hTDP1 cell growth loss with CPT. chicken DT40 Tdp1-/-;hTDP1 cells + 20 nM CPT, ATP luminescence, 48 h. Potency, µM (series often up to 46.2 µM), for the others: top-dose activity change, negative = growth inhibition, actives largely listed as inhibitors. 420,000 compounds, 12% hits. AID 686979; note: % is set by controls: 0 for no effect and ±100 for the full control effect; nearly all actives have a fitted effect of over 55% in size
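Cell growth measured by CellTiter-Glo luminescence after a minimum 48 h, 37 C compound exposure with 20 nM CPT in Tdp1-knockout DT40 cells stably expressing hTDP1, seeded 400/well; qHTS titration format.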
ATXN2 expr inh: ATXN2 expression inhibition; HEK-293 ATXN2-luciferase reporter, luminescence, 24 h; Potency, µM (series often up to 57 µM), inactives show at the top dose activity change, negative = inhibition, actives largely listed as inhibitors; 360,000 compounds, 0.72% hits; AID 1745845; note: % is set by controls: 0 for no effect and ±100 for the full control effect; nearly all actives have a fitted effect of over 55% in size
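qHTS (up to 57 uM final) was run with 24 h compound exposure of reporter cells at 37 °C. Each well was multiplexed: SteadyGlo luminescence measured ATXN2-luciferase expression after a fluorogenic Gly-Phe-AFC viability readout (25 uM final).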
S2 tox: cell viability loss in ATXN counter-screen; 400,000 compounds, 0.49% hits; Potency, µM (top dose mostly 56.7 µM), usual class: cytotoxic; S2 cells (HEK-293 line with an ATXN2-luciferase reporter) viability, CellTiter-Fluor protease fluorescence, 24 h; note: nearly all actives have a fitted effect of over 40% in size
Numbers without * were called inactive; i = inactive; ? = inconclusive; . = not tested or not shown. The list is not random: actives were taken first. Their share in the collection is about 17%. Calls come from the whole dose curve; as a rule, active = well fitted curve in the direction sought with a large enough effect; inconclusive = small, poorly fitted or top-dose-only effect, or another doubt; inactive = no such curve, though single readings can be large; an effect the other way counts as inactive or inconclusive. Potency is the fitted concentration of half-maximal effect.

SMILES | DT40 TDP1 no CPT | TGFb SMAD3 inh | HepG2 tox | DT40 TDP1 CPT | ATXN2 expr inh | S2 tox
COc1ccccc1NC(=O)c1oc2ccccc2c1NC(=O)c1cccc(OC)c1OC | 5.8µM* | 21.1% | -2.0% | 5.8µM* | -9.9% | i
Cc1cc(C(=O)COC(=O)c2ccc3c(c2)NC(=O)CS3)c(C)n1CC1CCCO1 (centres undefined) | 16.4µM* | ? | -2.0% | ? | 0.3% | ?
Cc1ccc(-n2ncc3c2CC(C)(C)CC3NC(=O)C2CCOCC2)cc1 (centres undefined) | -15.2% | -2.9% | -15.3% | -9.6% | 16.1% | i
CC(C)(C(=O)N1CCC1(C)C(=O)NS(=O)(=O)c1cccc(C#N)c1)c1ccccc1 (centres undefined) | -11.7% | -4.9% | -0.8% | 0.0% | 4.0% | i
Cc1cc(Nc2ccc(F)cc2)nc(N)n1 | -2.7% | -17.2% | 3.4% | -11.2% | 13.2% | i
CN(C)C(=O)CCc1ccc2c3c([nH]c2c1)[C@]1(CCc2ccccc2)[C@@H](C(=O)N2CCCCC2)C[C@H](CC(=O)NCCc2ccccn2)C(=O)N1CC3 | -29.3% | -15.3% | -4.1% | ? | 5.4% | i
COc1cccc(CNC(=O)C2CCCN(c3nc4ccccc4n4cccc34)C2)c1 (centres undefined) | 14.6µM* | 0.0% | -0.9% | ? | . | .
COc1ccc(-c2nc3c(c(SCC(=O)Nc4cccc(O)c4)n2)Cc2c(CO)cnc(C)c2O3)cc1 | 18.4µM* | ? | -24.4% | ? | 0.4% | i
CC(C)c1csc(CN2CCC(C(=O)Nc3cccc(-c4ccco4)c3)CC2)n1 | 18.4µM* | -23.9% | -38.5% | ? | . | ?
Cc1ccccc1OCC(=O)Nc1cccc(N(C)S(C)(=O)=O)c1 | -29.3% | -17.3% | 2.0% | -21.6% | 30.3% | i
COc1ccc(NC(=O)c2oc3ccccc3c2NC(=O)C23CC4CC(CC(C4)C2)C3)c(OC)c1 | 23.1µM* | 3.2% | -12.5% | -23.0% | 11.6% | i
COc1ccc(CN(C)C(=O)Cc2c[nH]c3ccccc23)cc1 | -1.2% | 1.3% | 0.8% | -3.2% | 12.8% | i
CC(OC(=O)c1cccn1C)C(=O)Nc1ccc2c(c1)OCO2 (centres undefined) | -26.9% | -2.9% | -17.0% | -3.3% | 0.0% | i
COc1ccc(C2c3c(-c4c(C)cc(C)cc4O)n[nH]c3C(=O)N2Cc2ccco2)cc1 (centres undefined) | 16.4µM* | ? | -105.4% | 14.6µM* | ? | 17.8µM*
CCn1cc(C(=O)NN)c(=O)c2cc(F)c(NC3CCCCC3)cc21 | -29.7% | -9.6% | -0.9% | ? | -3.3% | i
Cn1c(=O)c2c(ncn2CCCC(=N)N2CCOCC2)n(C)c1=O | -1.9% | 2.4% | 7.7% | 12.2% | 8.6% | i
O=C(N/N=C/c1ccccn1)c1cccc([N+](=O)[O-])c1 | 16.4µM* | -29.8% | -26.2% | ? | ? | i
COc1cccc(CNC(=O)C2CCCN(c3nn4cc(-c5ccc(C)cc5)nc4s3)C2)c1 (centres undefined) | 14.6µM* | -20.7% | -19.4% | 20.6µM* | . | .
CCC(C)(C)n1nnnc1C(c1cccc(C#N)c1)N1CCN(c2cccc(C)c2C)CC1 (centres undefined) | 16.4µM* | 3.7% | -14.7% | ? | -13.2% | i
CCc1ccc(C(=O)COC(=O)c2ccccc2OC)cc1 | 8.2% | -6.4% | -0.3% | -2.1% | 5.5% | ?
Cc1ccc(-c2nnn(CC(=O)N3CCCc4ccccc43)n2)cc1 | -20.9% | 0.0% | -22.7% | ? | 1.8% | i
CCOC(=O)c1c(NC(=O)CN(C)C2CCN(C)CC2)sc(C(=O)Nc2ccccc2)c1C | ? | 12.9% | -26.7% | ? | . | i
Cc1ccc(C)c(NC(=O)C2CCCN(c3ncnc4onc(C)c34)C2)c1 (centres undefined) | 10.3µM* | 10.1% | -9.6% | 11.6µM* | 4.0% | i
NC(=O)c1c(N)[nH]c(C(=O)c2ccccc2)c1-c1ccccc1Br | 18.4µM* | . | . | ? | 19.4% | i
CN(Cc1ccc(F)cc1)C(=O)c1cccc(OCc2ccccc2)c1 | ? | -28.6% | -1.9% | ? | -30.8% | i
COc1ccc(Cn2nnnc2C(c2ccc(C)cc2)N2CCN(C3CCCC3)CC2)cc1 (centres undefined) | 9.2µM* | 14.4% | -24.8% | 16.4µM* | 5.6% | i

Bioassay records (PubChem BioAssay)
